Inconclusive results are not listed. A number with no mark means an inactive call. Activity calls are given as the source filed them. The call rests on the fitted dose curve; in most records, active means well fitted inhibition curve with a large enough effect; inconclusive means small, poorly fitted or top-dose-only effect; inactive means no such curve, though single readings can be large or run the other way.
Potency means the concentration at half of the fitted maximal effect.

A short description of this experiment: BET inhibitor-based combinations targeting novel dependencies in MECOM-rearranged (r) AML: OCI-AML3 cell line (AID 2202232). Further: nearly all actives have a fitted effect of over 35% in size.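 On viability (% of control): plate controls were DMSO vehicle wells for no effect and wells without cells for full effect.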 The following applies: CellTiter-Glo luminescence, 48 h; Potency: OCI-AML3 viability; series mostly up to 46 µM; viability (% of control): at the top concentration. The gist of the method: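 Cells were plated at 500 per well and exposed to an 11-point dose series of each drug for 48 hr. Viability was measured by CellTiter-Glo luminescence, normalized to DMSO and empty-well controls, and summarized as AUC and per-cell-line Z-AUC.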
On the technique in general: In ATP-based viability assays light output follows the ATP content of the culture.
With `CCN(CCO)CCCC(C)Nc1ccnc2cc(Cl)ccc12` (stereo unspecified), the viability (% of control) is 48.6% [at 5.12 µM].

In the case of `CCCCc1oc2ccc(NS(C)(=O)=O)cc2c1C(=O)c1ccc(OCCCN(CCCC)CCCC)cc1`, the Potency is 14.8 µM (active).

For the compound `CC(C)(C)c1cc(C(=O)O)c(NC(=O)Nc2ccc3[nH]ncc3c2)s1`, the “viability (% of control)” value was 101%.

As for `CCC(CC)C(c1ccc(Nc2nc3ccccc3s2)cc1)n1cncn1` (stereo unspecified), the Potency is 11.8 µM (active).

In the case of `Cc1cc(C(=O)N2CCN(c3cccc(Cl)c3)CC2)n(-c2ccccc2)n1`, the Potency was 4.17 µM (active).

In the case of `COc1ccc(CCC(=O)Nc2nc3ccc(Cl)cc3s2)cc1OC`, the “viability (% of control)” value was 98%.

In the case of `CNC(=O)c1cccc(-c2ccc3c(N4CCOC[C@@H]4C)nc(N4CCOC[C@@H]4C)nc3n2)c1`, the Potency is 0.263 µM (active).

On to `Clc1cccc(-n2nnnc2NCc2ccccc2Oc2ccccn2)c1Cl`, for which the “viability (% of control)” value was 111%.

On to `O=C(C(c1ccccc1)c1ccccc1)N1CCN(CC(O)COc2cccc3ncccc23)CC1` (stereo unspecified), for which the Potency was 11.8 µM (active).

Regarding `OC[C@H]1O[C@@H](Oc2cc(O)cc(/C=C/c3ccc(O)cc3)c2)[C@H](O)[C@@H](O)[C@@H]1O`, the “viability (% of control)” value was 101%.

As to `C[C@H]1CN(C[C@H](Cc2ccccc2)C(=O)NCC(=O)O)CC[C@@]1(C)c1cccc(O)c1`, the “viability (% of control)” value is 123%.

In the case of `CC(C)(C)NC(=O)Nc1cccc(Nc2ncc(F)c(NC(C)(C)CO)n2)c1`, the Potency is 3.72 µM (active).

`C[C@]12CC[C@H](O)CC1=CCC1C2CC[C@]2(C)C(n3cnc4ccccc43)=CCC12` (stereo partly specified): the “viability (% of control)” value is 103%.

`NS(=O)(=O)OC[C@@H]1C[C@@H](n2ccc3c(N[C@H]4CCc5ccccc54)ncnc32)C[C@@H]1O`: the Potency was 0.372 µM (active).

In the case of `NCC(=O)Nc1ccc(-n2nc(C(F)(F)F)cc2-c2ccc3c(ccc4ccccc43)c2)cc1`, the Potency is 18.6 µM (active).

On to `Cc1cc(-c2ncc(CC(=O)Nc3ccc(-c4cnccn4)cn3)cc2C)ccn1`, for which the Potency is 8.33 µM (active).

For `COc1ccc2cc(OCC3(C(=O)O)CN(C(=O)c4ccc(F)cc4)C3)ccc2c1`, the “viability (% of control)” value was 108%.

Turning to `COc1ccc(N(C)c2nc(C)nc3ccccc23)cc1`, the Potency was 0.0093 µM (active).

Turning to `COc1ccc2c(OCc3nnc4ccc(-c5ccccc5)nn34)ccnc2c1`, the “viability (% of control)” value was 126%.

Consider `Cc1cc(OCc2nnc(SC3CCCC3)n2-c2cccnc2)ccc1-c1ccc(S(C)(=O)=O)cc1`, for which the Potency is 3.72 µM (active).

On to `CNC(=O)c1ccc(-c2cnc3ncc(Cc4ccc5ncccc5c4)n3n2)cc1F`, for which the “viability (% of control)” value was 65.6%.

Consider `COCCOc1ccc(N2CCN(CCn3ncc4c3nc(N)n3nc(-c5ccco5)nc43)CC2)cc1`, for which the “viability (% of control)” value is 115%.

Take `COC(=O)N(C)c1c(N)nc(-c2nn(Cc3ccccc3F)c3ncccc23)nc1N`: the “viability (% of control)” value is 125%.

Take `Cn1c(CNc2ccc(C(=N)N)cc2)nc2cc(C(=O)N(CCC(=O)O)c3ccccn3)ccc21`: the viability (% of control) is 119% [at 0.315 µM].

For `CN1CC[C@@H](NC(=O)Nc2ccc(C#N)cc2)C[C@@H]1c1nc2ccccc2[nH]1`, the “viability (% of control)” value was 118%.

As to `COc1cccc(Nc2c(C(N)=O)cnc3c(C)cc(S(=O)(=O)c4cccc(C(=O)N(C)C)c4)cc23)c1`, the Potency was 16.6 µM (active).

For `CC(C)(N)C(=O)N[C@H](COCc1ccccc1)C(=O)N1CCC2(CC1)CN(S(C)(=O)=O)c1ccccc12`, the Potency was 11.8 µM (active).

Consider `COc1ccc(-n2c(SCCCN3C(=O)c4cccc5cccc(c45)C3=O)nnc2-c2ccncc2)cc1`, for which the “viability (% of control)” value is 90.6%.

Turning to `COc1cccc2c(NCc3ccccc3)nc(-n3c(N)nc4ccccc43)nc12`, the Potency was 3.32 µM (active).

Take `COC(=O)Nc1nc2ccc(C(=O)c3ccc(F)cc3)cc2[nH]1`: the Potency was 0.59 µM (active).

For `COc1cc2c(cc1OC)CN(CCc1ccc(NC(=O)c3cccc4c(=O)c5cccc(OC)c5[nH]c34)cc1)CC2`, the “viability (% of control)” value was 103%.

Turning to `Cc1cccc(-c2nn3c(c2-c2ccnc4ccc(C(N)=O)cc24)CCC3)n1`, the “viability (% of control)” value is 120%.

`COc1ccc(-n2nc(C(N)=O)c3c2C(=O)N(c2ccc(N4CCCCC4=O)cc2)CC3)cc1`: the “viability (% of control)” value was 75.3%.

Turning to `CC(C)OC(=O)C1=CN(C(=O)c2ccc(F)c(F)c2)CC(C)(C)c2c1[nH]c1ccccc21`, the “viability (% of control)” value was 113%.

Take `CCCCNc1ncc(-c2ccc(CN3CCOCC3)cn2)c(NC2CCC(O)CC2)n1` (stereo unspecified): the Potency is 1.15 µM (active).

For `Cc1nnc(C(C)C)n1C1CC2CCC(C1)N2CC[C@H](NC(=O)C1CCC(F)(F)CC1)c1ccccc1` (stereo partly specified), the “viability (% of control)” value is 85.1%.
